# Results reported in the supplement of paper PMC12067093, “Discovery and optimisation of a covalent ligand for TRIM25 and its application to targeted protein ubiquitination” (Chemical Science, 2025).
# The full data set covers some 21,000 targets. This sample favours those with the largest changes.
# Compound: Cc1cc(ccc1-c1ccccc1)C(=O)N1CCCN(CC1)C(=O)CCl [compound 10]
# Test: probe-labelled cysteine peptide fold change vs DMSO (competition) (log2 fold change); higher = less target engagement (more negative = stronger competition)
# Settings: 50 µM; THP-1; incubation time: 4 h
# 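Also: competitive profiling in live THP-1 cells: cysteine peptides tagged with an iodoacetamide desthiobiotin (IA-DTB) probe, intensity after compound treatment relative to DMSO-treated cells.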
# UniProt P01100, sequence (P01100 whole entry): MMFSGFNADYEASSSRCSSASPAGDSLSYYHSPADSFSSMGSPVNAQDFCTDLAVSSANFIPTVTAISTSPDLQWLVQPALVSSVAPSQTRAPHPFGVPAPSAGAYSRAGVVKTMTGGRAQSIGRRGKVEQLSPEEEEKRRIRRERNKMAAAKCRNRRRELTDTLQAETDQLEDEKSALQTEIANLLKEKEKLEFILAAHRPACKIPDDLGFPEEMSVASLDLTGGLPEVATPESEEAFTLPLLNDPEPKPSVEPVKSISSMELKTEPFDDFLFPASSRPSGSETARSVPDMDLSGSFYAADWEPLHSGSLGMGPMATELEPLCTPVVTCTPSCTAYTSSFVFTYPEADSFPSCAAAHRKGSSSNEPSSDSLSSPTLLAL
# UniProt P04222, sequence (P04222 whole entry, looked up): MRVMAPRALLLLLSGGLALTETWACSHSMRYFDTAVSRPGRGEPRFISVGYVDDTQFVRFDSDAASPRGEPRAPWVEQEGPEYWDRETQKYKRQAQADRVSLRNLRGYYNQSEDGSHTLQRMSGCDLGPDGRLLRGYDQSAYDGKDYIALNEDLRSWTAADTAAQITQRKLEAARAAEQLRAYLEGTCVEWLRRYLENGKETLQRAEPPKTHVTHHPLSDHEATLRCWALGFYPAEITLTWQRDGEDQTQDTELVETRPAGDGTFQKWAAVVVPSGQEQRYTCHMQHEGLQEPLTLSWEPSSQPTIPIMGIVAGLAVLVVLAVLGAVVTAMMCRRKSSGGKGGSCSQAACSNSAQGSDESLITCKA
# UniProt P07203, sequence (P07203 whole entry, looked up): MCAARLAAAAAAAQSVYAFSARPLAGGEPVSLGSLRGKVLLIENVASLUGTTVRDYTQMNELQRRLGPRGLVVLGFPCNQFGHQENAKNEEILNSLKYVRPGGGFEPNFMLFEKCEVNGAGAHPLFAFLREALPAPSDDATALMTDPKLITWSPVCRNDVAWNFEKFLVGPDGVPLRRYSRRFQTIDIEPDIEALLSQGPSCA
# UniProt Q9BSH5, sequence (Q9BSH5 whole entry, looked up): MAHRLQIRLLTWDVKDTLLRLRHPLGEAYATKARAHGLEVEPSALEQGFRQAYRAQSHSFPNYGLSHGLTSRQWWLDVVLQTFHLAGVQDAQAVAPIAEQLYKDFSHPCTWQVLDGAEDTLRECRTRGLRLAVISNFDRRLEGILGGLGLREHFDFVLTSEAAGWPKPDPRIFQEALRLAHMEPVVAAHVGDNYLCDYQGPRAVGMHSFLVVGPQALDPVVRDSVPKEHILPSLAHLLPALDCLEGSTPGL
# UniProt Q9Y613, sequence (Q9Y613 whole entry, looked up): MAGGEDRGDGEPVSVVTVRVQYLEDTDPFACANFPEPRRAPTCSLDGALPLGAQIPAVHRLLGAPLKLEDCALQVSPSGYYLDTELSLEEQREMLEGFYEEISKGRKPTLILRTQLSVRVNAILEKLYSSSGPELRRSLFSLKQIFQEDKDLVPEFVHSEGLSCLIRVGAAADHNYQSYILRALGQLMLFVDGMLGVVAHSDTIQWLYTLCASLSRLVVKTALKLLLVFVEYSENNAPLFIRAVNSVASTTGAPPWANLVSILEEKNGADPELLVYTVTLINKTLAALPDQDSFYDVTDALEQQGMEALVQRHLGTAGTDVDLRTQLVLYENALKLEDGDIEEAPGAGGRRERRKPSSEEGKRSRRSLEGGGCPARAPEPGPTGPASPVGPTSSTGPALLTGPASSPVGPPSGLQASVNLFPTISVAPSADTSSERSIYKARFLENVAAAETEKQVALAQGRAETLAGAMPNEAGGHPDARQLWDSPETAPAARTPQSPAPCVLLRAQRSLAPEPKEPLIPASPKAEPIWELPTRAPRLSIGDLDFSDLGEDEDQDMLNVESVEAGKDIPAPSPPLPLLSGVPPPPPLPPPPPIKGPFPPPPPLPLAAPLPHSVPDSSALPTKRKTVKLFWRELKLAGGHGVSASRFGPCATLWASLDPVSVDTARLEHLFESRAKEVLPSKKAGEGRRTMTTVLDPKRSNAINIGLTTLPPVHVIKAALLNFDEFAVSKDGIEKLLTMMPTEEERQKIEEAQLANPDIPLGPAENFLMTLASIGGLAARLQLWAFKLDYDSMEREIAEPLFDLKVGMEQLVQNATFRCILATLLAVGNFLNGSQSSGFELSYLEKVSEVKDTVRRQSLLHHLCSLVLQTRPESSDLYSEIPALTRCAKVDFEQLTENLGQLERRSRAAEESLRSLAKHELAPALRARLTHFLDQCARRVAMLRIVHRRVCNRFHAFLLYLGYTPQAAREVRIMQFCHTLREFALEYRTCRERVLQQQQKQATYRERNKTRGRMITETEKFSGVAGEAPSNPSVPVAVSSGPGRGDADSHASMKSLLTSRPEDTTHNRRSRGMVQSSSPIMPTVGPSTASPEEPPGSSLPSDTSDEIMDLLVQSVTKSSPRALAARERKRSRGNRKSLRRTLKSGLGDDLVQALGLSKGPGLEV
# UniProt Q86SF2, sequence (Q86SF2 whole entry, looked up): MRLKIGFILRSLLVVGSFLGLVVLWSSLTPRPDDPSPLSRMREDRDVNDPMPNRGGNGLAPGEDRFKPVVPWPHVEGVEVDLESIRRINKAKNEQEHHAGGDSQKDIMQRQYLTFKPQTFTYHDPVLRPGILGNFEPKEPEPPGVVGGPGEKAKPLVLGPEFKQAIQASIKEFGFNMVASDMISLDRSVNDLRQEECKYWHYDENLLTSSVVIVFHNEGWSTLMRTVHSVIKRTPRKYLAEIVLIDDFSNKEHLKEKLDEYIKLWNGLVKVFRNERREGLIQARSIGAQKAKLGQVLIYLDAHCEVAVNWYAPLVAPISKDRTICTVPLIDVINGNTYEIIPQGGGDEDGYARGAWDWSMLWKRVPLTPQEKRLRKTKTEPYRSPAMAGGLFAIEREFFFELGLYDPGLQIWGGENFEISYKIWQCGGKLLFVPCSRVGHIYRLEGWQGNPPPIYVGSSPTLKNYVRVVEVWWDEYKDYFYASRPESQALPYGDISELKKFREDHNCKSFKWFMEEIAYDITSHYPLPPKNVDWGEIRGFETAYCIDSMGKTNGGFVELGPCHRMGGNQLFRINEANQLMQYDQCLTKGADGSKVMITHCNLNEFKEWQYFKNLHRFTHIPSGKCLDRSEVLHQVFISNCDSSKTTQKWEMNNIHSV
# UniProt Q9NQE9, sequence (Q9NQE9 whole entry, looked up): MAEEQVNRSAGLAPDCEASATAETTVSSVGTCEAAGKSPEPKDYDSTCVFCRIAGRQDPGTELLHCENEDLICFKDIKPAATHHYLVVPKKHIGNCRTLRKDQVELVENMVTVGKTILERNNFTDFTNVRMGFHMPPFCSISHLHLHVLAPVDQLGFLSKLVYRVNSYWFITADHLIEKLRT
# UniProt P52790, sequence (P52790 whole entry, looked up): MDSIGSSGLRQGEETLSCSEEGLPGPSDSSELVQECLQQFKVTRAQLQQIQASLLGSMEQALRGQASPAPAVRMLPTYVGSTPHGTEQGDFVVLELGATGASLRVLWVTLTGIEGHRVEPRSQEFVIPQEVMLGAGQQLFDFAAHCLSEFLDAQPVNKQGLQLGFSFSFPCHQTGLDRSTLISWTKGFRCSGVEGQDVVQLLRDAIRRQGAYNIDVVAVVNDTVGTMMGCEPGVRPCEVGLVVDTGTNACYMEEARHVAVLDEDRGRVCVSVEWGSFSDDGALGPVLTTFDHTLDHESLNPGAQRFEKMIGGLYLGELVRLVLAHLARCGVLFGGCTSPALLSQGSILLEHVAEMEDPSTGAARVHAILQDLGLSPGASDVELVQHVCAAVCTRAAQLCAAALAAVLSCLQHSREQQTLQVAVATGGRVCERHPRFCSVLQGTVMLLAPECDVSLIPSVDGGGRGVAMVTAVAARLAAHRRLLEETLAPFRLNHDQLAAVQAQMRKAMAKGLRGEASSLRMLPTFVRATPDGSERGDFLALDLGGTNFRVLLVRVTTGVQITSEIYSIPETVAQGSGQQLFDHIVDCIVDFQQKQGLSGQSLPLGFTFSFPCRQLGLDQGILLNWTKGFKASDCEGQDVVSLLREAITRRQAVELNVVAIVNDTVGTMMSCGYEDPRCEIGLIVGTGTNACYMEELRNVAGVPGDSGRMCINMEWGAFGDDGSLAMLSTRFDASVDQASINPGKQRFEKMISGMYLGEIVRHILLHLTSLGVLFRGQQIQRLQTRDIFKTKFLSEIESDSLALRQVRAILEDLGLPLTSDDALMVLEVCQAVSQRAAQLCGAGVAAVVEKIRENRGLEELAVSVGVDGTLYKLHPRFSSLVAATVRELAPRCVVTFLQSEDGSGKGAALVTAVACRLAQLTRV
# UniProt Q8N335, sequence (Q8N335 whole entry, looked up): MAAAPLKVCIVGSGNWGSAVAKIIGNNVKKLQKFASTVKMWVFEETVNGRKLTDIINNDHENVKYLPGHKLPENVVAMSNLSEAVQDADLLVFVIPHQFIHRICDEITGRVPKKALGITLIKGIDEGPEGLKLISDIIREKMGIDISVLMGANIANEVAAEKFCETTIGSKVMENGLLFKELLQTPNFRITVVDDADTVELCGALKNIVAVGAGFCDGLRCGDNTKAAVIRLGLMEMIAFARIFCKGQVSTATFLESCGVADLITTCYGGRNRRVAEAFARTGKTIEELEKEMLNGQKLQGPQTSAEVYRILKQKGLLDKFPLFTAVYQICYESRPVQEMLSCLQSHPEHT
# UniProt P57764, sequence (P57764 whole entry, looked up): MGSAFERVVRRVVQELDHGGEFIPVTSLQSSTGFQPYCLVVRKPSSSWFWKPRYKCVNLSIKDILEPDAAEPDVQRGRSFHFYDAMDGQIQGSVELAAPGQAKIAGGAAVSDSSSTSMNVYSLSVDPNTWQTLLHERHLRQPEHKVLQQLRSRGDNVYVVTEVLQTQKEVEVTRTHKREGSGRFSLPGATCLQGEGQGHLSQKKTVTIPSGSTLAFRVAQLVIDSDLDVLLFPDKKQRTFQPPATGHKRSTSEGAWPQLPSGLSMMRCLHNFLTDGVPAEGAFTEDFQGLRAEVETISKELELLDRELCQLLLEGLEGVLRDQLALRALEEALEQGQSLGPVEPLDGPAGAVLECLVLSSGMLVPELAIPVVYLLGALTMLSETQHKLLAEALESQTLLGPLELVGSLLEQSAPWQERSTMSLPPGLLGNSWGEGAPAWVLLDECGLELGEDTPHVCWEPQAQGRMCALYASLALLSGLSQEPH
row,Target,probe-labelled cysteine peptide fold change
1,GALNT7_Q86SF2_545_GFETAYCIDSMGK (UniProt Q86SF2),0.095
2,GOLGA4_Q13439_1085_ILLFGCEK (UniProt Q13439),0.095
3,GPX1_P07203_78_GLVVLGFPCNQFGHQENAKNEEILNSLK (UniProt P07203),-1.3
4,FYCO1_Q9BQS8_293_LTCLVAELQK (UniProt Q9BQS8),0.224
5,FHOD1_Q9Y613_43_APTCSLDGALPLGAQIPAVHR (UniProt Q9Y613),0.425
6,HDHD3_Q9BSH5_109_DFSHPCTWQVLDGAEDTLR (UniProt Q9BSH5),-1.92
7,HINT3_Q9NQE9_66+73_QDPGTELLHCENEDLICFK (UniProt Q9NQE9),-0.532
8,GOLGA2_Q08379_984_ERPGLGSNPCIPFFYR (UniProt Q08379),-0.0471
9,HGS_O14964_212_VCEPCYEQLNR (UniProt O14964),-0.13
10,GPATCH1_Q9BRR8_485_AQLSPAAAAGHCSWNMALGGGTATLK (UniProt Q9BRR8),-1.25
11,HLA-C_P04222_345+364_GGSCSQAASSNSAQGSDESLIACKA (UniProt P04222),-1.66
12,FOS_P01100_204_EKLEFILAAHRPACK (UniProt P01100),1.53
13,GABPA_Q06546_69_LQCSLDAHEICLQDIQLDPER (UniProt Q06546),-0.0571
14,HK3_P52790_840_AAQLCGAGVAAVVEK (UniProt P52790),-0.0558
15,GPD1L_Q8N335_216_NIVAVGAGFCDGLR (UniProt Q8N335),0.115
16,GSDMD_P57764_38_RVVQELDHGGEFIPVTSLQSSTGFQPYCLVVR (UniProt P57764),-0.375
